For seven compounds, outcome and Potency results are on record in PubChem BioAssay (Tox21).

Test [1] in a line: qHTS assay to test for compound auto fluorescence at 535 nm (green) in HEK293 cells (AID 720680).
Test [2] can be described thus: qHTS assay to test for compound auto fluorescence at 460 nm (blue) in HEK293 cell free culture (AID 720681). Summed up:
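Compounds were added to cell-free DMEM with 10% FBS and fluorescence read directly. The blue channel used 405 nm excitation and 460 nm emission, with triamterene as the reference fluorophore.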
Background: In qHTS, concentration-response curves come from the screen itself.

Test [3] is described as follows: qHTS assay to test for compound auto fluorescence at 535 nm (green) in HEK293 cell free culture (AID 720682). The essentials:
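Green-channel intensity (Ex/Em 485/535 nm) was recorded from compound-treated wells containing only DMEM with 10% FBS. Fluorescein provided the equivalency standard.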

Test [4] can be described thus: qHTS assay to test for compound auto fluorescence at 590 nm (red) in HEK293 cell free culture (AID 720683). Summed up: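 Cell-free wells of DMEM with 10% FBS received compound, and intrinsic fluorescence was read at excitation/emission 540/590 nm. Values expressed as equivalence to Rose Bengal sodium.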
Test [5] can be described thus: qHTS assay to test for compound auto fluorescence at 590 nm (red) in HepG2 cell free culture (AID 720684). Summed up: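 Rose Bengal sodium served as the reference for red signal. Test compounds were dispensed into serum-containing MEM (10% FBS) without cells, and plates were read at 540/590 nm.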
A short description of test [6]: qHTS assay to test for compound auto fluorescence at 460 nm (blue) in HepG2 cell free culture (AID 720685). Summed up:
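Cell-free plates of MEM plus 10% FBS received 23 nL compound or DMSO vehicle; blue-channel (405/460 nm) intensity scored against triamterene as reference fluorophore.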

The nature of test [7]: qHTS assay to test for compound auto fluorescence at 535 nm (green) in HepG2 cell free culture (AID 720686).
Test [8] in a line: qHTS assay to test for compound auto fluorescence at 460 nm (blue) in HepG2 cells (AID 720687). The essentials: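 HepG2 cells in MEM with 10% FBS, attached overnight at 37 C, were exposed to compound or DMSO for 1 hr at 37 C, 5% CO2. Blue fluorescence was read at 405/460 nm, with triamterene as reference fluorophore.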
Test [9] addresses Glucocorticoid receptor (Homo sapiens) (UniProt P04150). Kind of test: qHTS assay to identify small molecule agonists of the glucocorticoid receptor (GR) signaling pathway (AID 720691; active means well fitted activation curve with a large enough effect in the signal ratio in the repeat runs, not every such curve was filed as active; the % refers to the signal ratio; further: potency means the concentration at half of the fitted maximal effect). The essentials: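 Measures GR pathway activation through a GRE-beta-lactamase reporter stably integrated in HeLa cells, with 18 h compound treatment at 37 C and fluorescence detection using a FRET substrate.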

Test [10] is described as follows: qHTS assay to identify small molecule antagonists of the glucocorticoid receptor (GR) signaling pathway - cell viability counter screen (AID 720693). Further: nearly all actives have a fitted effect of over 55% in size.
A short description of test [11]: qHTS assay for identifying genotoxic compounds that show differential cytotoxicity against isogenic chicken DT40 cell lines with known DNA damage response pathways - wild type cell line (AID 743012). Further: nearly all actives have a fitted effect of over 60% in size. Further: potency means the concentration at half of the fitted maximal effect. The essentials:
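Endpoint: CellTiter-Glo luminescence, 30 min RT. Cells: wild type DT40, 300/well. Exposure: compounds in DMSO, 40 h, 37 C/5% CO2, after ~0.5 h pre-incubation.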

A short description of test [12]: qHTS assay for identifying genotoxic compounds that show differential cytotoxicity against isogenic chicken DT40 cell lines with known DNA damage response pathways - Rev3 mutant cell line (AID 743014). Further: nearly all actives have a fitted effect of over 55% in size. Further: potency means the concentration at half of the fitted maximal effect.
Test [13] in a line: qHTS assay for identifying genotoxic compounds that show differential cytotoxicity against isogenic chicken DT40 cell lines with known DNA damage response pathways - Rad54/Ku70 mutant cell line (AID 743015). Further: nearly all actives have a fitted effect of over 60% in size. Further: potency means the concentration at half of the fitted maximal effect.
The nature of test [14]: qHTS assay to identify small molecule antagonists of the androgen receptor (AR) signaling pathway - cell viability counter screen (AID 743033; further: nearly all actives have a fitted effect of over 45% in size).
Test [15] has as its target Androgen receptor (Homo sapiens) (UniProt P10275). Kind of test: qHTS assay to identify small molecule agonists of the androgen receptor (AR) signaling pathway using the MDA cell line (AID 743040; further: nearly all actives have a fitted effect of over 20% in size). Summed up: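 Luciferase read-out, ONE-Glo, 30 min RT. Cells: MDA-kb2 AR-luc, MMTV promoter with AR and GR response elements. Compound exposure 16 h, 37C, 0% CO2, after 5 h pre-incubation. qHTS agonist mode.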

Test [16] has the same target. Kind of test: qHTS assay to identify small molecule antagonists of the androgen receptor (AR) signaling pathway using the MDA cell line (AID 743042; further: nearly all actives have a fitted effect of over 55% in size; further: potency means the concentration at half of the fitted maximal effect). Summed up:
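MDA-kb2 breast carcinoma cells carrying MMTV-luciferase (AR/GR responsive) were co-treated with compounds and the agonist R1881 for 16 h at 37C. Inhibition read as ONE-Glo luminescence; CellTiter-Fluor fluorescence measured in parallel for cytotoxicity.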

Test [17] can be described thus: qHTS assay to identify small molecule antagonists of the androgen receptor (AR) signaling pathway using the MDA cell line - cell viability counter screen (AID 743041; further: nearly all actives have a fitted effect of over 45% in size). The essentials:
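Cytotoxicity counter screen: MDA-kb2 AR-luc cells, compound + R1881, 16 h, 37C, 0% CO2; CellTiter-Fluor added at 15.5 h, fluorescence read after 30 min.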

Test [18] addresses Glucocorticoid receptor (Homo sapiens) (UniProt P04150). Kind of test: qHTS assay to identify small molecule antagonists of the glucocorticoid receptor (GR) signaling pathway (AID 720692; active means well fitted inhibition curve with a large enough effect in the signal ratio in the repeat runs, not every such curve was filed as active; the % refers to the signal ratio). The essentials:
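Tox21 10K library screened in concentration-response for blockade of dexamethasone (5 nM final)-induced GRE-bla reporter activity in HeLa cells; 18 h treatment, fluorescence read.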

For test [19], the target named is Androgen receptor (Homo sapiens) (UniProt P10275). Kind of test: qHTS assay to identify small molecule antagonists of the androgen receptor (AR) signaling pathway (AID 743035; active means well fitted inhibition curve with a large enough effect in the signal ratio in the repeat runs, not every such curve was filed as active; the % refers to the signal ratio; further: potency means the concentration at half of the fitted maximal effect). Summed up: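 R1881 agonist challenge of a HEK293 UAS-beta-lactamase AR reporter line in the presence of compound (16 h, 37C); signal taken as FRET fluorescence after 2 h with LiveBLAzer B/G substrate at room temperature.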
Sequence of Androgen receptor (Homo sapiens) (P10275 whole entry, looked up): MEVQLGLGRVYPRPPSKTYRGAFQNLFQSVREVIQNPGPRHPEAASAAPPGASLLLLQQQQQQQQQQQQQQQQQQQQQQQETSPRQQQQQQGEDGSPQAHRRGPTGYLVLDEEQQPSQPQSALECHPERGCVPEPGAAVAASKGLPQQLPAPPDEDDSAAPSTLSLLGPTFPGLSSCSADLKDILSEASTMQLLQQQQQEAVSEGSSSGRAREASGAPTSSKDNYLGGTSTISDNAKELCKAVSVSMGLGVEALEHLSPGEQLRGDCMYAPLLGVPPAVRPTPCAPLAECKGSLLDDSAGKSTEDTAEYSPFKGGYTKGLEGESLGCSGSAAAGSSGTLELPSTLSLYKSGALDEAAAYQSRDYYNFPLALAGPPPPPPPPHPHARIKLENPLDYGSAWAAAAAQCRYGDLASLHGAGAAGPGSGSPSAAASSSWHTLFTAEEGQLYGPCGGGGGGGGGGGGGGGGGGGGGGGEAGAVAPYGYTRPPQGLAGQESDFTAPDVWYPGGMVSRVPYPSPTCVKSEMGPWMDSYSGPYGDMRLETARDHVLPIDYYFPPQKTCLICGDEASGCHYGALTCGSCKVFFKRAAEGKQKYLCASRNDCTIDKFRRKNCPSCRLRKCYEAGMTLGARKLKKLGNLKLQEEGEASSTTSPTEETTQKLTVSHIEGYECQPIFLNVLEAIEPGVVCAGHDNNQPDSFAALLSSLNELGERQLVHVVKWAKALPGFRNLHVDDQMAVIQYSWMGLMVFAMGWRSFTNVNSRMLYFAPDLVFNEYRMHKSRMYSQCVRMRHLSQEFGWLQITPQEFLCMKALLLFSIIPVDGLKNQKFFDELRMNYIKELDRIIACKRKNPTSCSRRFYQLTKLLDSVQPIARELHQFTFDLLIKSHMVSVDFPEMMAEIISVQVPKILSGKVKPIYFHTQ

The target is the same in test [20]. Kind of test: qHTS assay to identify small molecule agonists of the androgen receptor (AR) signaling pathway (AID 743036; active means well fitted activation curve with a large enough effect in the signal ratio in the repeat runs, with a control signal flat, not every such curve was filed as active; the % refers to the signal ratio). The essentials:
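Cell-based FRET reporter assay: HEK293 line with a UAS-beta-lactamase construct, compounds added in DMSO, 16 h exposure at 37C, then 2 h substrate step at room temperature and fluorescence intensity read.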

Values without a mark were called inactive. Records with an inconclusive call do not appear. Activity calls are given as the source filed them. Unless noted, the call rests on the fitted dose curve; in most records, active means well fitted curve in the direction sought with a large enough effect in the repeat runs; inconclusive means weak or mixed curves; inactive means no such curve, though single readings can be large; an effect the other way counts as inactive or inconclusive.

Sequence of Glucocorticoid receptor (Homo sapiens) (P04150 whole entry, looked up): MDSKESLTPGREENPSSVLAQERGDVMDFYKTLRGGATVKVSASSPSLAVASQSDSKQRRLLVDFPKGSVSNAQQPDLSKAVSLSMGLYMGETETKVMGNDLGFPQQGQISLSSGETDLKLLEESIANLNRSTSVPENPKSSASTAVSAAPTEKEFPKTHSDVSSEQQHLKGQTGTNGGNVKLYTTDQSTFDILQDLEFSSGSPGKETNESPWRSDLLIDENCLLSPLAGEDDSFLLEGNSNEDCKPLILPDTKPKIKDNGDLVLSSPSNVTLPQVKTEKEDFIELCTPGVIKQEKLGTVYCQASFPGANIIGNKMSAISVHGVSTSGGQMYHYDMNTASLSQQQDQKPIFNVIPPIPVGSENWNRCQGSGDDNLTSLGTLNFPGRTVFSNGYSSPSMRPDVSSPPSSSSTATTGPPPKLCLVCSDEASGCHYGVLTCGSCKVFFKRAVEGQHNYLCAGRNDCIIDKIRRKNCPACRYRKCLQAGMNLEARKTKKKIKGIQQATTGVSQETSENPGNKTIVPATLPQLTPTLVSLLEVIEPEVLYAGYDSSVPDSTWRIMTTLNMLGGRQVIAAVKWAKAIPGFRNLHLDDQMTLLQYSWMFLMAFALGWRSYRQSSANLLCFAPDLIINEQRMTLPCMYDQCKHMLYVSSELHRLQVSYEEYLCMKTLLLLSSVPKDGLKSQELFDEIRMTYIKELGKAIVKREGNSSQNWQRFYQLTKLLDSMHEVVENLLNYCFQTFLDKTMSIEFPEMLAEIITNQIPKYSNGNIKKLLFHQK

Take `CC(C)(C)OC(=O)c1ccc(O)cc1`: the compound was called inactive in [1], in [2], in test [3], in [4], in test [5] and in test [6]. Moreover, the compound was called inactive in [7], in test [8], in [10] and in test [15]. The Potency result in test [9], in [11], in test [12], in [13], in [14] and in test [16] was “inactive” throughout.

Take `CCCCCCCCC1CCC(=O)O1` (configuration not stated): the outcome in [1], in test [2], in [3], in test [4], in test [5] and in test [6] was inactive. Further, the compound was called inactive in test [7], in [8] and in test [10]. Also, in test [9], the Potency is 43.6 µM (active). Moreover, the Potency entry in test [11], in test [12], in test [13], in test [14] and in test [17] was “inactive” throughout.

Regarding `O=C1O[C@@H]2[C@@H](O)[C@H](O)O[C@@H]2[C@H]1O`, the result in test [1], in test [2], in [3], in test [4], in test [5] and in test [6] was inactive. The outcome in test [7], in test [8] and in [18] was inactive. The Potency entry in test [9], in [11], in test [12], in test [13] and in test [14] was “inactive” each time.

As to `BrCCCCCBr`, the compound was called inactive in test [1], in [2], in test [3], in test [4], in test [5] and in [6]. Besides, the result in test [7], in [8] and in [10] was inactive. The Potency result in test [9], in [11], in test [12], in test [13], in test [14] and in [17] was “inactive” in each case.

Consider `C=C(C)C(=O)OCCOP(=O)(O)OCCOC(=O)C(=C)C`, for which the compound was classed as inactive in [1], in test [2], in test [3], in test [4], in test [5] and in test [6]. The outcome in [7], in [8] and in test [18] was inactive. For the same compound, the Potency entry in test [9], in test [11], in test [12], in [13] and in test [14] was “inactive” in each case.

With `CCCCC(CC)COCCO` (configuration not stated), the compound was classed as inactive in test [1], in [2], in [3], in [4], in test [5] and in [6]. Also, the call in [7], in [8] and in [10] was inactive. Besides, the Potency entry in [9], in test [11], in [12], in test [13] and in test [14] was “inactive” in each case.

For the compound `O=C(Nc1ccc(Cl)c(Cl)c1)C1CC1`, the call in test [1], in test [2], in test [3], in test [4], in test [5] and in test [6] was inactive. The outcome in test [7], in test [8], in test [18], in test [20] and in [15] was inactive. Further, the Potency result in [9], in test [14] and in [17] was “inactive” each time. For the same compound, the Potency was 29.8 µM (active) in test [11]; 26.6 µM (active) in [12]; 29.8 µM (active) in test [13]; 19 µM (active) in test [19]; 29.8 µM (active) in test [16].
